From PubChem BioAssay AID743363 (Broad Institute, 2014) come the findings set out here.

A short description of this test: BioD-coupled fluorescence displacement counter-assay – biochemical, dry powder samples, counter-screen, dose response (AID 743363). (The purpose of a counterscreen is to sort out artefacts and off-target activity.)

The source made the active and inactive calls. The rule behind the calls is not given here.

Take `CN(C)C(=O)c1ccc(N2CCN(C(=O)c3ccc4c(c3)OCO4)CC2)cc1`: the result was inactive. Next, `CC(=O)c1ccc(N2CCN(C(=O)c3ccc(Cl)c(Cl)c3)CC2)cc1`: “inactive”; `COc1ccccc1NC(=O)N1CC[C@@H]2[C@@H](CO)N(C)c3ccc(-c4cccc(F)c4)cc3[C@@H]21`: “inactive”; `CC(=O)c1ccc(N2CCN(C(=O)c3ccccc3F)CC2)cc1`: “inactive”.

As to `CC(=O)c1ccc(N2CCN(C(=O)c3ccc4ocnc4c3)CC2)cc1`, the compound was classed as inactive. Regarding `CN1c2ccc(-c3cccc(F)c3)cc2[C@@H]2[C@@H](CCN2C(=O)c2ccc3c(c2)OCO3)[C@@H]1CO`, the result was inactive.

Take `CC(=O)c1ccc(N2CCN(C(=O)c3cc4c(cn3)OCO4)CC2)cc1`: the call was inactive. Next, `CC(=O)c1ccc(N2CCN(S(=O)(=O)c3ccc4c(c3)OCO4)CC2)cc1`: “inactive”; `CN1c2ccc(-c3ccc(F)cc3)cc2[C@H]2[C@H](CCN2C(=O)Nc2ccc(F)cc2)[C@H]1CO`: “inactive”. The result for `CCCNC(=O)N1CC[C@@H]2[C@@H](CO)N(C)c3ccc(-c4ccc(F)cc4)cc3[C@@H]21` reads “inactive”. In the case of `CC(=O)c1ccc(N2CCN(C(=O)c3cc4c(cc3Cl)OCO4)CC2)cc1`, the compound was called inactive. The result for `CC(=O)c1ccc(N2CC3CC2CN3C(=O)c2ccc3c(c2)OCO3)cc1` (stereo not given) reads “inactive”.

Consider `CC(=O)c1ccc(N2CCN(C(=O)c3ccccc3Cl)CC2)cc1`, for which the outcome was inactive. In the case of `CN(C)S(=O)(=O)c1ccc(N2CCN(C(=O)c3ccc4c(c3)OCO4)CC2)cc1`, the outcome was inactive. In the case of `CN1c2ccc(-c3cccc(F)c3)cc2[C@H]2[C@H](CCN2C(=O)c2ccc3c(c2)OCO3)[C@@H]1CO`, the compound was classed as inactive. Regarding `COc1ccccc1C(=O)N1CCN(c2ccc(C(C)=O)cc2)CC1`, the call was inactive. The result for `COc1cc(C(=O)N2CCN(c3ccc(C(C)=O)cc3)CC2)cc2c1OCO2` reads “inactive”; that for `CN1c2ccc(-c3cccc(F)c3)cc2[C@H]2[C@H](CCN2C(=O)Nc2ccccc2F)[C@H]1CO`, “inactive”.

Turning to `CC(C)NC(=O)N1CC[C@@H]2[C@@H](CO)N(C)c3ccc(-c4cccc(F)c4)cc3[C@@H]21`, the compound was classed as inactive.

As to `CN1c2ccc(-c3cccc(F)c3)cc2[C@H]2[C@H](CCN2C(=O)CCCCCCC(=O)O)[C@H]1CO`, the result was inactive. The result for `N#Cc1ccc(N2CCN(C(=O)c3ccc4c(c3)OCO4)CC2)cc1` reads “inactive”. Next, `CN1c2ccc(-c3ccc(F)cc3)cc2[C@H]2[C@H](CCN2C(=O)Cc2cccnc2)[C@H]1CO`: “inactive”; `CS(=O)(=O)c1ccc(N2CCN(C(=O)c3ccc4c(c3)OCO4)CC2)cc1`: “inactive”; `COc1cc2c(cc1C(=O)N1CCN(c3ccc(C(C)=O)cc3)CC1)OCO2`: “inactive”. The result for `CC(=O)c1ccc(N2CCN(C(=O)c3cccc4c3OCO4)CC2)cc1` reads “inactive”; that for `CCCCCCCC(=O)N1CC[C@@H]2[C@@H](CO)N(C)c3ccc(-c4cccc(F)c4)cc3[C@@H]21`, “inactive”. In the case of `CC(=O)c1ccc(NCCNC(=O)c2ccc3c(c2)OCO3)cc1`, the outcome was inactive. Next, `COc1ccc(NC(=O)N2CC[C@@H]3[C@@H](CO)N(C)c4ccc(-c5cccc(F)c5)cc4[C@@H]32)cc1`: “inactive”; `O=C(c1ccc2c(c1)OCO2)N1CCN(c2ccc(OC(F)(F)F)cc2)CC1`: “inactive”; `CC(=O)c1ccc(N2CCN(C(=O)Nc3ccc4c(c3)OCO4)CC2)cc1`: “inactive”.
